# Data published in PubChem BioAssay (EPA / NIEHS).
# Where “and” joins values, the source holds several entries; their conditions need not be identical. Identical values can stand only once. Records with an inconclusive call do not appear. The source holds several records for some structures; these can differ, active in one and inactive in another. Calls of active or inactive are those of the source. The calls were made as follows, unless noted: active = hit-call score of the fitted dose curve at least 0.9, where 1 is the maximum; inconclusive = response in the unintended direction; inactive = score below 0.9.
# Tests used:
# [1] = ATG_XTT_Cytotoxicity: Cytotoxicity Assessment in the Attagene TRANS-FACTORIAL HepG2 Assay (AID 2283584);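 as to AC50: cells exposed to compound for 24 h before reading; active means loss of viability signal versus DMSO baseline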
# Procedure, shortened: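 Cells: human HepG2, transiently transfected with MRTU reporter constructs. Exposure 24 h. Readout: XTT, cell number. Baseline/neg ctrl DMSO; loss-of-signal scored.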
# [2] = TOX21_p53_BLA_p2_viability: Viability Assessment in the Tox21 HCT-116 p53 Agonism Beta-lactamase Assay, Phase 2 (AID 2283591);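 also: compound exposure lasted 16 h at 37 °C; actives lower the ATP signal meaning cytotoxicity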
# Procedure, shortened: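 Cytotoxicity readout: CellTiter-Glo ATP luminescence, 30 min at room temperature, after the beta-lactamase read. Cells were HCT116 exposed 16 h at 37C to compounds pin-transferred at 217-fold dilution from DMSO stocks.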
# [3] = molecular target: Cellular tumor antigen p53 (Homo sapiens) (UniProt P04637); assay: TOX21_p53_BLA_p2_ratio: Tox21 HCT-116 p53 Agonism Beta-lactamase Assay, Ratio, Phase 2 (AID 2283592)
# Sequence of Cellular tumor antigen p53 (Homo sapiens) (P04637 whole entry, looked up): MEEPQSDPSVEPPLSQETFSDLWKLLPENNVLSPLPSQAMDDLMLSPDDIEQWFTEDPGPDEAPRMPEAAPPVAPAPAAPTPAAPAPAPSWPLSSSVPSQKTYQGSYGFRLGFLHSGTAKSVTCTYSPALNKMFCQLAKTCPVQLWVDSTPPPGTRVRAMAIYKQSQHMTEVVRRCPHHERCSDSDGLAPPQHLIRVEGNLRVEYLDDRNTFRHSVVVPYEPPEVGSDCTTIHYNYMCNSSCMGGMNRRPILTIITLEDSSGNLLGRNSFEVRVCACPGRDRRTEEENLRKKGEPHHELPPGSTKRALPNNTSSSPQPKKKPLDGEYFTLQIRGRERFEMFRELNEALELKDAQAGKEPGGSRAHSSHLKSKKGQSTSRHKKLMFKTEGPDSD
# Procedure, shortened: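 HCT116 p53-bla; 4000 cells/well; 5 h pre-incubation; cpd in DMSO, 217-fold dilution; 16 h 37C/5% CO2; CCF4-AM 2 h RT; Ex 405, Em 460/530 ratio; DMSO = baseline; positive fitting direction.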
# [4] = TOX21_p53_BLA_p4_viability: Viability Assessment in the Tox21 HCT-116 p53 Agonism Beta-lactamase Assay, Phase 4 (AID 2283597);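 also: hits lower the luminescence signal meaning cytotoxicity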
# Procedure, shortened: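 Cells plated, 5 h pre-incubation; DMSO compounds pinned (217-fold dilution); 16 h, 37C/5% CO2; CCF4-AM 2 h RT; CellTiter-Glo 30 min RT; luminescence read.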
# [5] = molecular target: Cellular tumor antigen p53 (Homo sapiens) (UniProt P04637); assay: TOX21_p53_BLA_p5_ratio: Tox21 HCT-116 p53 Agonism Beta-lactamase Assay, Ratio, Phase 5 (AID 2283599)
# Procedure, shortened: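 Beta-lactamase reporter ratio (blue 460 nm over green 530 nm, 405 nm excitation) after 2 h CCF4-AM loading, in HCT-116 cells exposed 16 h at 37 C to compounds pinned at 217-fold dilution. Increases relative to DMSO baseline scored.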
# [6] = TOX21_p53_BLA_p5_viability: Viability Assessment in the Tox21 HCT-116 p53 Agonism Beta-lactamase Assay, Phase 5 (AID 2283600)
# Procedure, shortened: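 4000 cells/well; 5 h pre-incubation; DMSO compounds pin-transferred, 217-fold dilution; 16 h, 37C/5% CO2; CCF4-AM 2 h RT; CellTiter-Glo 30 min RT; luminescence.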
# [7] = molecular target: Cellular tumor antigen p53 (Homo sapiens) (UniProt P04637); assay: TOX21_p53_BLA_p4_ratio: Tox21 HCT-116 p53 Agonism Beta-lactamase Assay, Ratio, Phase 4 (AID 2283601)
# Procedure, shortened: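 Signal is the blue/green (460nm/530nm) ratio of cleaved versus uncleaved CCF4-AM substrate, read after 2 h substrate loading. Cells were HCT116 carrying the p53-responsive beta-lactamase reporter, dosed 16 h at 37C, 5% CO2; CellTiter-Glo measured in parallel.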
# [8] = CEETOX_H295R_CORTIC: CeeTox H295R High-throughput Steroidogenesis Assay for Corticosterone (CORTIC) (AID 2283437; active = hit-call score of the fitted dose curve at least 0.9, where 1 is the maximum; inactive = score below 0.9;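 also: corticosterone secreted into medium quantified by mass spectrometry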); conditions: actives raise or lower the signal
# Procedure, shortened: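 Corticosterone secreted into medium is measured by reverse-phase HPLC with tandem MS following liquid-liquid extraction. Cells are forskolin-stimulated (10 uM, 48 h) before 48 h test exposure; activity fitted in both directions against DMSO.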
# [9] = CEETOX_H295R_CORTISOL: CeeTox H295R High-throughput Steroidogenesis Assay for Cortisol (AID 2283438; active = hit-call score of the fitted dose curve at least 0.9, where 1 is the maximum; inactive = score below 0.9;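 also: cortisol secreted into medium quantified by LC-MS/MS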); conditions: actives raise or lower the signal
# Procedure, shortened: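 H295R human adrenal cells were prestimulated 48 h with 10 uM forskolin, then exposed 48 h to test chemical (0.1% DMSO final). Medium cortisol was quantified by HPLC-MS/MS after MTBE extraction; bidirectional fitting relative to DMSO baseline.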
# [10] = CEETOX_H295R_DOC: CeeTox H295R High-throughput Steroidogenesis Assay for DOC (AID 2283439; active = hit-call score of the fitted dose curve at least 0.9, where 1 is the maximum; inactive = score below 0.9); conditions: actives raise or lower the signal
# Procedure, shortened: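 H295R adrenal cells prestimulated 48 h with 10 uM forskolin, then exposed 48 h to test chemical (0.1% DMSO final). Medium 11-deoxycorticosterone extracted with MTBE, quantified by HPLC-MS/MS; bidirectional fit versus DMSO baseline; MTT viability in same wells.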
# [11] = CEETOX_H295R_ESTRADIOL: CeeTox H295R High-throughput Steroidogenesis Assay for Estradiol (AID 2283440; active = hit-call score of the fitted dose curve at least 0.9, where 1 is the maximum; inactive = score below 0.9;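 also: estradiol secreted into medium quantified by LC-MS/MS after dansyl derivatisation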); conditions: actives raise or lower the signal
# Procedure, shortened: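 Estradiol secreted into the medium was measured by tandem mass spectrometry after liquid-liquid extraction and dansylation. Human H295R cells had been forskolin-primed (10 uM, 48 h) before a 48 h chemical exposure with 0.1% DMSO.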
# [12] = CEETOX_H295R_ESTRONE: CeeTox H295R High-throughput Steroidogenesis Assay for Estrone (AID 2283441; active = hit-call score of the fitted dose curve at least 0.9, where 1 is the maximum; inactive = score below 0.9;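 also: estrone secreted into medium measured by LC-MS/MS after dansyl derivatization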); conditions: actives raise or lower the signal
# Procedure, shortened: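 H295R cells; 48 h forskolin (10 uM) prestimulation; 48 h compound exposure, 0.1% DMSO final. Medium estrone: MTBE extraction, dansyl derivatization, HPLC-MS/MS. Bidirectional fit vs DMSO.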
# [13] = CEETOX_H295R_PROG: CeeTox H295R High-throughput Steroidogenesis Assay for Progesterone (PROG) (AID 2283442; active = hit-call score of the fitted dose curve at least 0.9, where 1 is the maximum; inactive = score below 0.9;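 as to AC50: human H295R adrenal cells primed with 10 µM forskolin before dosing; progesterone secreted into medium by H295R cells measured by HPLC-MS/MS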); conditions: actives raise or lower the signal
# Procedure, shortened: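 Steps: seed H295R cells and let them adhere overnight; prime 48 h with 10 uM forskolin; dose with compound in DMSO at 0.1% final for 48 h; extract medium steroids with MTBE; measure progesterone by LC-MS/MS. MTT viability was run in the same wells.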
# [14] = CEETOX_H295R_MTT_cell_viability: Viability Assessment in the CeeTox HT-H295R MTT Assay (AID 2283718; active = hit-call score of the fitted dose curve at least 0.9, where 1 is the maximum; inactive = score below 0.9;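 as to AC50: curve fitted both ways so AC50 may mark viability loss or gain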)
# Procedure, shortened: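 MTT reduction (0.5 mg/ml, 4 h at 37 C; absorbance at 570 and 650 nm) gave viability as background-corrected percent change versus controls. H295R cells had 48 h forskolin (10 uM) prestimulation, then 48 h chemical exposure at 0.1% DMSO.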
# [15] = CEETOX_H295R_TESTO: CeeTox H295R High-throughput Steroidogenesis Assay for Testosterone (TESTO) (AID 2283457; active = hit-call score of the fitted dose curve at least 0.9, where 1 is the maximum; inactive = score below 0.9;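 as to AC50: cells exposed to chemicals for 48 h before medium collection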); conditions: actives raise or lower the signal
# Procedure, shortened: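 H295R, passage ≤10, 48 h dosing; media extracted with MTBE → HPLC-MS/MS for testosterone; 7-pt standard curve sets LLOQ/ULOQ; bidirectional fit vs DMSO; MTT viability same wells.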
# [16] = test system: Thyroperoxidase (TPO), gene 54314; assay: CCTE_Simmons_AUR_rTPO: CCTE's Amplex UltraRed Assay for Thyroperoxidase (TPO) Inhibition, Simmons Lab (AID 2283662);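 also: potency for loss of signal meaning inhibition of peroxidase activity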
# Procedure, shortened: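 Endpoint is decreased Amplex UltraRed fluorescence after a 30-min, 37C reaction of rat thyroid microsomes with 300 uM H2O2. Eight test concentrations (5 nM–87.5 uM final) in 0.5% DMSO, three biological replicates each.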
# [17] = CCTE_Simmons_CellTiterGLO_HEK293T: Viability Assessment in CCTE's Assays for Thyroperoxidase (TPO) Inhibition, Simmons Lab (AID 2283665);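 as to AC50: cells exposed to compound for 24 h before readout; actives reduce ATP signal below DMSO vehicle meaning cytotoxicity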
# Procedure, shortened: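 HEK293T cells in DMEM with 1% FBS were dosed with 8 concentrations (5 nM–87.5 uM final, 0.5% DMSO) for 24 hr at 37C; ATP content was read by CellTiter-Glo luminescence, loss-of-signal versus DMSO, three biological replicates.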
# [18] = molecular target: Luciferin 4-monooxygenase (Photinus pyralis) (UniProt P08659); assay: CCTE_Simmons_QuantiLum_inhib_2: CCTE's Firefly Luciferase Inhibition Assay, Simmons Lab (AID 2283767);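 as to AC50: potency for inhibitors that lower luciferase luminescence relative to DMSO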
# Sequence of Luciferin 4-monooxygenase (Photinus pyralis) (P08659 whole entry, looked up): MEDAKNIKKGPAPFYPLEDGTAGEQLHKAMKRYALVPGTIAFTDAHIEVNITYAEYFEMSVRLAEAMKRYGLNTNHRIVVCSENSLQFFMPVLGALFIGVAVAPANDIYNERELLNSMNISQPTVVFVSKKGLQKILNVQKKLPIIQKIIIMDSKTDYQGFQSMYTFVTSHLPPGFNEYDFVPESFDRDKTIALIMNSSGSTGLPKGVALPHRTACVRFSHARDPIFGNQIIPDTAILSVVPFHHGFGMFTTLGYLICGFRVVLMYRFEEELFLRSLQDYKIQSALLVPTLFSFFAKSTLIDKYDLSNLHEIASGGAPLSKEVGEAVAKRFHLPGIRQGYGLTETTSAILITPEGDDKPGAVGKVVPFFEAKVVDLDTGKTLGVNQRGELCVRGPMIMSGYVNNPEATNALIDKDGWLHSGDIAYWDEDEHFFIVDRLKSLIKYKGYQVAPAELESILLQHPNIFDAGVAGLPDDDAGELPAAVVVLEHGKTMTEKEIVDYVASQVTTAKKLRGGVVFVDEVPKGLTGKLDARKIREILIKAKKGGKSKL
# Procedure, shortened: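 Recombinant firefly luciferase (5 ng/well, 200 mM potassium phosphate with 1 mg/ml BSA) was exposed to 8 concentrations from 5 nM to 87.5 uM (final, 0.5% DMSO) for 30 min at 37C in the dark. Loss of luminescence versus DMSO was read after injecting D-luciferin/ATP-analogue reagent.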
smiles,measurement,setting,value
C1COCCN1,outcome,[1],inactive
same,outcome,[2],inactive
same,outcome,[3],inactive
same,outcome,[4],inactive
same,outcome,[5],inactive
same,outcome,[6],inactive
same,outcome,[7],inactive
CC(C)=CCCC(C)CCOC(=O)C(C)C (configuration not stated),outcome,[1],inactive
O[Si](c1ccccc1)(c1ccccc1)c1ccccc1,outcome,[1],inactive
CCCCCC=O,outcome,[1],inactive
same,outcome,[2],inactive
same,outcome,[3],inactive
same,outcome,[4],inactive
same,outcome,[5],inactive
same,outcome,[6],inactive
CCCCC(CC)COP(=O)(O)OCC(CC)CCCC (configuration not stated),AC50,[1],146 µM (active)
COC(OC(C)=O)c1ccccc1 (configuration not stated),outcome,[1],inactive
CCCCCCCCCCCCCCCC[N+](C)(C)Cc1ccccc1,outcome,[1],inactive
same,AC50,[2],42.5 µM (active) and 23 µM (active)
same,AC50,[3],64.7 µM (active)
same,outcome,[3],inactive
same,AC50,[4],25.9 µM (active) and 27.1 µM (active)
same,AC50,[5],75.8 µM (active) and 38.4 µM (active)
same,AC50,[6],57.9 µM (active) and 23 µM (active)
same,AC50,[7],42.3 µM (active) and 43.4 µM (active)
CCCCOCCOCCOC(=O)CCCCC(=O)OCCOCCOCCCC,outcome,[1],inactive
CNC(=S)NC,outcome,[1],inactive
same,outcome,[2],inactive
same,outcome,[3],inactive
same,AC50,[4],46.1 µM (active)
same,outcome,[5],inactive
same,outcome,[6],inactive
same,outcome,[7],inactive
Nc1ccc(Oc2cccc(Oc3ccc(N)cc3)c2)cc1,AC50,[8],2.84 µM (active)
same,AC50,[9],3.6 µM (active)
same,outcome,[10],inactive
same,outcome,[11],inactive
same,outcome,[12],inactive
same,AC50,[13],3.9 µM (active)
same,outcome,[1],inactive
same,outcome,[14],inactive
CC(C)c1ccccc1N,outcome,[1],inactive
Cc1cccc(N(C)C)c1,outcome,[8],inactive
same,outcome,[9],inactive
same,outcome,[10],inactive
same,outcome,[11],inactive
same,outcome,[12],inactive
same,outcome,[13],inactive
same,outcome,[15],inactive
same,outcome,[1],inactive
same,outcome,[14],inactive
CO[Si](OC)(c1ccccc1)c1ccccc1,outcome,[1],inactive
CS(C)(=O)=O,outcome,[1],inactive
CC(C)(C)c1ccc(OC2CCCCC2O)cc1 (configuration not stated),outcome,[1],inactive
CCCCCCS,outcome,[8],inactive
same,outcome,[9],inactive
same,outcome,[10],inactive
same,outcome,[11],inactive
same,outcome,[12],inactive
same,outcome,[13],inactive
same,outcome,[15],inactive
same,outcome,[1],inactive
same,outcome,[14],inactive
C#C[C@]1(O)CC[C@H]2[C@@H]3CCc4cc(OC)ccc4[C@H]3CC[C@@]21C,outcome,[9],inactive
same,outcome,[10],inactive
same,AC50,[13],3.58 µM (active)
same,outcome,[1],inactive
same,outcome,[2],inactive
same,outcome,[3],inactive
same,outcome,[4],inactive
same,outcome,[5],inactive
same,outcome,[6],inactive
same,outcome,[7],inactive
same,AC50,[14],44 µM (active)
CC(=O)Nc1ccc(N=Nc2cc(C)ccc2O)cc1,AC50,[8],25 µM (active)
same,outcome,[9],inactive
same,outcome,[10],inactive
same,outcome,[11],inactive
same,outcome,[12],inactive
same,AC50,[13],20.9 µM (active)
same,AC50,[15],31.5 µM (active)
same,outcome,[1],inactive
same,outcome,[14],inactive
CCCCCCC(C)OC(=O)CCCCC(=O)OC(C)CCCCCC (configuration not stated),outcome,[1],inactive
CC(Cc1ccc(O)c(O)c1)C(C)Cc1ccc(O)c(O)c1 (configuration not stated),AC50,[8],12.7 µM (active)
same,AC50,[9],78.3 µM (active)
same,AC50,[10],11.7 µM (active)
same,outcome,[11],inactive
same,outcome,[12],inactive
same,AC50,[13],13.9 µM (active)
same,outcome,[1],inactive
same,AC50,[2],63.6 µM (active)
same,AC50,[4],46.1 µM (active)
same,AC50,[5],81.3 µM (active)
same,outcome,[6],inactive
same,AC50,[7],75.5 µM (active)
same,AC50,[16],0.55 µM (active)
same,AC50,[17],87 µM (active)
same,AC50,[14],37.4 µM (active)
same,AC50,[18],16.1 µM (active)
c1ccc(-c2ccccc2-c2ccccc2)cc1,outcome,[1],inactive
c1ccc(B(c2ccccc2)c2ccccc2)cc1,outcome,[8],inactive
same,outcome,[9],inactive
same,AC50,[10],8.03 µM (active)
same,AC50,[13],12.6 µM (active)
same,outcome,[1],inactive
same,outcome,[2],inactive
same,outcome,[4],inactive
same,outcome,[5],inactive
same,outcome,[6],inactive
same,outcome,[7],inactive
same,AC50,[16],29.2 µM (active)
same,AC50,[17],90.1 µM (active)
same,AC50,[14],50 µM (active)
same,AC50,[18],53.8 µM (active)
Nc1ccc([N+](=O)[O-])cc1O,outcome,[1],inactive
same,outcome,[2],inactive
same,outcome,[3],inactive
same,outcome,[4],inactive
same,outcome,[5],inactive
same,outcome,[6],inactive
same,outcome,[7],inactive
CCc1c(Br)c(Br)c(Br)c(Br)c1Br,outcome,[1],inactive
C=CC/C=C/C/C=C/C/C=C/C,outcome,[1],inactive
CCCCOc1ccc(N)cc1,outcome,[2],inactive
same,outcome,[3],inactive
same,outcome,[4],inactive
same,outcome,[5],inactive
same,outcome,[6],inactive
same,AC50,[16],0.869 µM (active)
same,outcome,[17],inactive
same,outcome,[18],inactive
